Assay outcomes (PubChem)
Compounds with a hit are over-represented: about 27% of the library has one in this group of screens.
CYP2C19 inhib = human CYP2C19 inhibition | P33261 | CYP2C19 Supersomes, luciferin-H EGE luminescence, 30 min | inhibition, % at 5 µM | actives 21% (n = 96,000) | AID 778;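 active = CYP2C19 inhibition above a set limit at 5 µM in the primary screen, cut at about 50% in these data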
CYP2C19 activ = activators of human cytochrome P450 2C19 | recombinant CYP2C19, luciferin-H EGE luminescence; stronger effect = higher value; 0 = fully inhibited enzyme, 1 = untreated enzyme | activation factor at 5 µM | 96,000 tested, under 10 active | P33261;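 active = activation factor of at least 2 at 5 µM in the primary screen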
Cav3 T inh = blocks human Cav3.2 T-type calcium channel; B-score at 10 µM; Cav3.2-expressing cells, Fluo-4 calcium fluorescence FDSS; stronger effect = lower value; actives 4% (n = 100,000); O95180; AID 449739;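 active = single-dose well whose peak fluorescence ratio is a statistical outlier from its plate by either plate-standardised score or position-corrected B-score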
CYP2C9 inh = blocks human cytochrome P450 2C9; inhibition, % at 5 µM; AID 777; CYP2C9 Supersomes, luciferin-H conversion, luminescence; actives 20% (n = 96,000); P11712;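 active = blocking of liver enzyme CYP2C9 beyond about 50% at 5 µM, limit read from the data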
CYP2C9 act = CYP2C9 (human) activation | recombinant CYP2C9, luciferin-H conversion, luminescence; stronger effect = higher value; factor 1 = untreated enzyme, 0 = blocked | activation factor at 5 µM | actives 1.4% (n = 96,000);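 active = activation factor of 2 or more for CYP2C9 at a 5 µM dose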
Hits are given with their value; n = inactive; x = no result given.

SMILES	CYP2C19 inhib	CYP2C19 activ	Cav3 T inh	CYP2C9 inh	CYP2C9 act
CCN(CC)c1ccc(NC(=O)CC2Oc3ccccc3NC2=O)c(C)c1 (stereo not given)	n	n	n	n	n
C1CCC(C(CC2CCCCN2)C2CCCCC2)CC1 (stereo not given)	x	x	n	x	x
COc1ccc(C(=O)Cn2c3ccccc3n3nc(CCC(=O)O)c(=O)nc23)cc1OC	n	n	n	n	n
CN(C)S(=O)(=O)c1ccc2c(c1)C(CC(=O)O)NC2=O (stereo not given)	n	n	n	n	n
COc1ccc(N2C(=O)C3C4C=CC(C5CC45)C3C2=O)c([N+](=O)[O-])c1 (stereo not given)	n	n	n	n	2
CCO[C@@H]1OC(C(=O)N2CCN(Cc3ccccc3)CC2)=C[C@H](C2CC2)[C@H]1CCCO	x	x	n	x	x
COc1ccc(C2C(C(=O)Nc3ccccn3)=C(C)Nc3ncnn32)c(OC)c1 (stereo not given)	n	n	n	n	n
CC(=O)c1cccc(N(C(=O)c2ccco2)C(C(=O)NC2CCCC2)c2ccncc2)c1 (stereo not given)	n	n	n	n	n
COCCNC(=O)CN1CCN(Cc2cccc(Cl)c2)C1=O	n	n	n	n	n
O=C1Nc2cc(Cl)ccc2C1(N1CCNCC1)C(F)(F)F (stereo not given)	n	n	n	n	n
COc1cccc(/C(C#N)=C/c2c(-c3ccc(Cl)cc3)nc3c(C)cccn23)c1	55.1	n	n	70.1	n
CC(C)C[C@H](NC(=O)c1nc[nH]c1C(=O)N(C)Cc1ccccc1)C(=O)OCc1ccccc1	x	x	n	x	x
O=C(Cn1c(SCC(=O)NC2CCCC2)nnc1-c1ccncc1)Nc1ccc2c(c1)OCO2	91	n	n	91	n
CCc1nccn1S(=O)(=O)c1ccc(C)c(C)c1	n	n	n	n	n
COc1ccc(C(=O)Cc2ccc(OC)c(OC)c2)c(OC)c1	99.0	n	n	n	n
CC(=O)OC(C(=O)NC1CCCCC1)c1ccc(Cl)cc1 (stereo not given)	n	n	n	n	n
CCc1ccc(/C=C/C(=O)C2C(=O)c3ccccc3C2=O)cc1	n	n	-3.8	60	n
O=C(Oc1ccccc1)c1ccc(-n2cnnn2)cc1	69.0	n	n	n	n
CCCS(=O)(=O)NCCc1cc2c(OC)ccc(OC)c2[nH]c1=O	n	n	x	n	n
CCOc1ccc(C2Oc3nc(SC)nnc3-c3ccccc3N2C(C)=O)cc1OC (stereo not given)	n	n	n	n	n
Cc1ccc(N(C(C)C(=O)Nc2cc(Cl)ccc2Oc2ccccc2)S(C)(=O)=O)cc1 (stereo not given)	86	n	n	77	n
O=c1[nH]cnc2c1C1(CCCC1)Cc1ccccc1-2	88	n	n	n	n
CCn1ncc(C2=NOC(C(=O)NCc3ccccc3)C2)c1C (stereo not given)	57	n	n	n	n
Oc1c(C(c2cccs2)N2CCN(c3ccccc3)CC2)sc2ncnn12 (stereo not given)	x	x	n	x	x
CCc1cc(-c2[nH]ncc2-c2ccc3c(c2)OCO3)c(O)cc1O	100	n	x	99	n
SMILES	CYP2C19 inhib	CYP2C19 activ	Cav3 T inh	CYP2C9 inh	CYP2C9 act
CC1CCc2c(sc3nc(C4CC4)nc(N4CCN(C(=O)c5ccco5)CC4)c23)C1 (stereo not given)	x	x	n	x	x
CCOC(=O)c1ccccc1NC(=O)/C(C)=C/C(=O)O	n	n	n	n	n
CCn1c(CSc2nnc(-c3ccc4c(c3)OCO4)o2)nc2cc(S(=O)(=O)N(C)C)ccc21	82.7	n	n	81.1	n
COc1ccc2[nH]c(=O)c(CN(C(=O)c3ccncc3)C(C)C)cc2c1	n	n	n	50	n
CCOc1ccc(NC(=O)CC2C(=O)N(C)C(=S)N2Cc2ccc3c(c2)OCO3)cc1 (stereo not given)	x	x	n	x	x
COc1ccc(S(=O)(=O)Nc2ccc(S(=O)(=O)N3CCCC3)cc2)cc1	54.4	n	n	88.7	n
Nn1c(Nc2ccccc2)nc2sc3c(c2c1=O)CCC3	75	n	n	98	n
COc1cccc(OC)c1C(=O)NC(=S)N1CCN(c2ccc(C(F)(F)F)cc2[N+](=O)[O-])CC1	n	n	-5.5	n	n
CC(O)(CC(=O)O)CC(=O)O	x	x	n	x	x
Cc1cccc(C)c1NC(=O)C1(N(Cc2ccco2)C(=O)c2ccccn2)CCCC1	n	n	n	62.7	n
Cn1c(C(=O)OC(C(=O)NC2CCCC2)c2ccncc2)cc2sccc21 (stereo not given)	95	n	n	72	n
C=CCn1c(SCC(N)=O)nnc1-c1ccccc1O	n	n	n	n	n
CC(=O)c1c(C)[nH]c(C(=O)OCC(=O)Nc2cc(C(F)(F)F)ccc2N2CCOCC2)c1C	n	n	n	58	n
O=C(OCC(=O)N1CCN(C(=O)COC(=O)c2ccncc2)CC1)c1ccncc1	n	n	n	n	n
C[C@@]12CCC=C[C@H]1[C@H](c1ccc(C(F)(F)F)cc1)N(Cc1ccccc1)C2=O	x	x	n	x	x
O=C(Nc1ccccc1)c1ccc(S(=O)(=O)NCC2CCCO2)cc1 (stereo not given)	n	n	n	n	n
CCN(CC)S(=O)(=O)c1ccc(Oc2ccccc2)cc1	n	n	n	65.6	n
CCN(C(=O)c1coc(=O)c(Br)c1)c1ccc2c(c1)OCO2	59	n	n	62	n
O=C(Nc1ccccc1)N(CCc1nc2ccccc2[nH]1)C1CCCC1	n	n	n	n	n
COc1ccc(CNC(=O)C(c2ccncc2)N(C(=O)Cc2cccs2)c2ccc(C)cc2)cc1 (stereo not given)	67	n	n	69	n
Cc1nc(P(=O)(c2ccccc2)c2ccccc2)c(N2CCOCC2)o1	n	n	n	n	n
Cc1nn(-c2ccc(F)cc2)c2sc(C(=O)N3CCCCCC3)cc12	68	n	n	68	n
CCOC(=O)c1ccccc1NS(=O)(=O)c1ccccc1F	88.6	n	n	n	2.9
c1ccc(CN2CCC(Nc3nc(-c4ccccc4)nc4ccccc34)CC2)cc1	61	n	n	86	n
O=C(NCc1cccnc1)c1cccc(C(F)(F)F)c1	89	n	n	n	n
SMILES	CYP2C19 inhib	CYP2C19 activ	Cav3 T inh	CYP2C9 inh	CYP2C9 act
CC(Oc1ccccc1)C(=O)Nc1nc2c(s1)C(=O)CC(C)(C)C2 (stereo not given)	57	n	n	61	n
C=CCSc1nc(NC)c2sccc2n1	n	n	x	n	2.5
CCOC(=O)c1cc(-c2ccco2)nc2c1c(C)nn2-c1ccccc1	n	n	n	n	n
CCc1ccc(CCC(=O)Nc2ccc(C(C)=O)cc2)o1	x	x	n	x	x
Cc1cccc(NC(=O)c2ccc(COc3ccc(Cl)cc3Cl)o2)n1	n	n	n	56	n
CC(C)CNC(=O)NC(=O)COc1ccc(C=O)cc1	95	n	n	83	n
c1ccc(Cn2nnc3c(N4CCCCCC4)ncnc32)cc1	n	n	n	71	n
C=CCn1c(SCC(=O)N2CCOCC2)nc2sc3c(c2c1=O)CCCC3	71	n	n	80	n
Cc1cc(S(=O)(=O)N(Cc2ccc(C(C)C)cc2)CC2CCCO2)ccc1-n1cnnn1 (stereo not given)	n	n	x	53	n
Cc1ccc(S(=O)(=O)N2CCC(C(=O)NCCc3ccc(S(N)(=O)=O)cc3)CC2)cc1	n	n	n	n	n
CC(=O)N1CCCc2cc(S(=O)(=O)N(CC(C)C)CC(C)C)ccc21	n	n	n	n	n
O=c1[nH]cnc2nc(-c3ccccc3)c(-c3ccccc3)nc12	x	x	n	x	x
CCOc1cc(CNCCSc2nnnn2C)cc(Br)c1OCc1ccccc1F	84	n	n	n	n
